Measured values published in PubChem BioAssay.

Tested on: not listed separately
Test: small-molecule microarray binders of probe aNog, primary screen, biochemical, biotinylated probe, 635/667 nm fluorescence (AID 1115);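 further: probe is biotinylated aNog protein used at 0.15 µg/mL for 1 h at 4 C; z-score combines 667 nm fluorescence of each spot with its signal to noise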
Details: higher = more signal

| Structure (SMILES) | composite z-score |
| --- | --- |
| COC(=O)[C@@]1(Cc2ccccc2N=[N+]=[N-])COC(c2ccc(OCCCO)cc2)=N1 | 0.0531 |
| CC(C)C(=C=CC[C@@H](O)c1ccccc1OCCO)C[C@@H](O)c1ccccn1 | -0.158 |
| O=C(O)[C@H]1C[C@H]2C(=O)NCC(=O)N2[C@H]1c1ccc(O)cc1 | -0.312 |
| C=CC[C@]1(C(=O)N2CCOCC2)N=C(c2ccc(OCCCO)cc2)O[C@H]1c1ccccc1 | 1.53 |
| COc1cc(C(O)C2C=CC3C(=O)N(c4ccccc4)C(=O)C3N2Nc2ccc(C#N)cc2)cc(OC)c1OC (stereo not given) | 1.42 |
| O=C1O[C@H](c2ccccc2)[C@H](c2ccccc2)N2[C@H]1[C@@H](C(=O)Nc1nc3ccccc3s1)[C@]1(C(=O)Nc3ccccc31)[C@H]2c1ccc(O)cc1 | -0.0272 |
| O=C1O[C@@H](c2ccccc2)[C@@H](c2ccccc2)N2[C@@H](c3ccc(O)cc3)[C@]3(C(=O)Nc4ccc(C#CC5(O)CCCCCC5)cc43)[C@@H](C(=O)N3CCCCCCC3)[C@H]12 | 3.67 |
| O=C1C=CC(=O)[C@@H]2CC(COc3ccccc3)=C3[C@@H](CCc4ccccc4)OB(O)C[C@@H]3[C@H]12 | -0.175 |
| CCOC(=O)C1=CCC(C(C)(C)C)N(S(=O)(=O)c2ccc(C)cc2)C1 (stereo not given) | 0.562 |
| CCOC(=O)C1=CCC(c2ccc([N+](=O)[O-])cc2)N(S(=O)(=O)c2ccc(C)cc2)C1 (stereo not given) | 0.61 |
| NCCCCCCNC(=O)[C@H]1C[C@H]2C(=O)NCC(=O)N2[C@H]1c1cccc(OCCO)c1 | 0.0234 |
| NC(=O)NCC#Cc1ccc2c(c1)[C@]1(C(=O)N2)[C@H](C(=O)NC[C@H](O)c2ccccc2)[C@H]2C(=O)O[C@H](c3ccccc3)[C@H](c3ccccc3)N2[C@@H]1c1ccc(O)cc1 | 0.921 |
| O=C1N(CCS(=O)(=O)c2ccccc2)Cc2ccccc2[C@H]2OC(c3ccc(OCCCO)cc3)=N[C@@]12CCS(=O)(=O)c1ccccc1 | 0.763 |
| O=C1C2C=CC(C(O)c3ccc(F)cc3)N(Nc3ccccc3)C2C(=O)N1c1ccccc1 (stereo not given) | 0.195 |
| CCOC(=O)C1=C[C@@H](CC)N(S(=O)(=O)c2ccc(C)cc2)[C@H]1c1ccccc1 | 0.925 |
| COc1ccc(CCNC(=O)[C@@]2(c3ccc([N+](=O)[O-])cc3)CC(=O)N(CC34CC5CC(CC(C5)C3)C4)[C@@H]2c2ccc(CO)cc2)cc1 | -0.0281 |
| CCC[C@@H]1C=C(C(=O)O)[C@H](c2ccc(C)cc2)N1S(=O)(=O)c1ccc(C)cc1 | 0.582 |
| [N-]=[N+]=NCc1ccccc1[C@H]1OC(c2ccc(OCCCO)cc2)=N[C@@]1(CCS(=O)(=O)c1ccccc1)C(=O)N1CCOCC1 | 2.25 |
| O=C/C=C/c1ccc2c(c1)OCO2 | -0.441 |
| COc1ccc(C(O)C2C=CC3C(=O)N(C)C(=O)C3N2Nc2ccccc2)cc1OCc1ccccc1 (stereo not given) | 0.289 |
| C=C(CCCC)/C(=C/C[C@H](OC(C)=O)c1ccc(CO)o1)c1cnc2ccccc2c1 | -0.28 |
| COCCOC(=O)N1C(=O)[C@@]2(c3cc(C#CCCO)ccc31)[C@H](c1ccccc1OCCO)N1[C@H](c3ccccc3)[C@H](c3ccccc3)OC(=O)[C@H]1[C@@H]2C(=O)N1CCN(c2ncccn2)CC1 | 0.435 |
| CCCCC(O)C1C=CC2C(=O)N(C3CCCCC3)C(=O)C2N1Nc1ccc(OC)cc1 (stereo not given) | 0.712 |
| COCCOC(=O)N1C(=O)[C@@]2(c3cc(C#CCNC(N)=O)ccc31)[C@H](c1ccc(OCCO)cc1)N1[C@H](c3ccccc3)[C@H](c3ccccc3)OC(=O)[C@H]1[C@@H]2C(=O)N1CCc2cc(OC)c(OC)cc2C1 | -0.0428 |
| COc1ccc([Si](C)(C)[C@H]2[C@H](CC(=O)N(CCO)Cc3ccccc3)O[C@@]3(C(=O)N(Cc4cccc(N5CCC5=O)c4)c4ccccc43)[C@@H]2C)cc1 | -0.0311 |

Target: Torsin-1A-interacting protein 1 (Homo sapiens) (UniProt Q5JTV8)
Sequence (Q5JTV8 whole entry, looked up): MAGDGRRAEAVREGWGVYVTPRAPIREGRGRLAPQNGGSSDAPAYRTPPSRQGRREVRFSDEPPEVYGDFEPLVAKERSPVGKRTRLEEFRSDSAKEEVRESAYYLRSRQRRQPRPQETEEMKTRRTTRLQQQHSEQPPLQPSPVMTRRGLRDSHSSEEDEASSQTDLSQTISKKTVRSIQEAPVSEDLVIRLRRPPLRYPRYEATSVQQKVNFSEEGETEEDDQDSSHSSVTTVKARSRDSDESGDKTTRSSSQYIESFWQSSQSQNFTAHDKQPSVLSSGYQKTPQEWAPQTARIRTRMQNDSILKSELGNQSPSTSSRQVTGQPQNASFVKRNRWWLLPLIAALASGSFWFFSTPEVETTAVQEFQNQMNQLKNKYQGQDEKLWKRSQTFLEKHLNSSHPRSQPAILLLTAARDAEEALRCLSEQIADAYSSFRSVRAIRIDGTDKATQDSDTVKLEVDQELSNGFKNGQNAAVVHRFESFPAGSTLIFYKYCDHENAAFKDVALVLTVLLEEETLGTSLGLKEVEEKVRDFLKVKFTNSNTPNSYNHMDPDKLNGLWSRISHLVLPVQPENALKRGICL
Test: LAP1 binders from COS7 cell lysate, primary screen, small-molecule microarray, 635/667 nm fluorescence (AID 1116)
Details: COS7-hLAP1 lysate binding, 635 nm fluorescence, higher = more signal

| Structure (SMILES) | composite z-score |
| --- | --- |
| [N-]=[N+]=Nc1ccccc1C[C@]1(C(=O)NCCN2CCOCC2)N=C(c2ccc(OCCCO)cc2)O[C@H]1c1ccccc1 | 1.44 |
| CCOC(=O)C[C@H]1[C@H](OC(=O)c2ccc(-c3ccccc3)cc2)[C@@H](NC(=O)c2ccc3ccccc3c2)c2cc(OCCCO)ccc2N1C(=O)Cc1ccc(OC)cc1 | 0.15 |
| CC(C)(C)OC(=O)CC[C@@]1(C(=O)O)N=C(c2ccc(OCCCO)cc2)O[C@@H]1c1ccccc1N=[N+]=[N-] | 1.06 |
| O=C1C[C@]2(c3ccc([N+](=O)[O-])cc3)C(=O)N(CC(F)(F)F)c3cc(CO)ccc3[C@H]2N1CC12CC3CC(CC(C3)C1)C2 | -0.371 |
| O=C1OCCC=C[C@H]2OC34C=CCN(c5ccc6ccccc6c5)C(=O)[C@H]3N(CCCCCO)C(=O)[C@@H]4C12 (stereo not given in full) | 1.92 |
| Cc1cc(C)c(C(O)C2C=CC3C(=O)N(c4ccccc4)C(=O)C3N2Nc2ccc(C#N)cc2)c(C)c1 (stereo not given) | 0.922 |
| C=C[C@@H](COC(C)=O)N(Cc1ccccc1[N+](=O)[O-])S(=O)(=O)c1ccc(Br)cc1 | 0.954 |
| COCCOC(=O)N1C(=O)[C@@]2(c3cc(C#Cc4ccc(OC)cc4)ccc31)[C@H](C(=O)N1CCN(c3ncccn3)CC1)[C@H]1C(=O)O[C@H](c3ccccc3)[C@H](c3ccccc3)N1[C@@H]2c1ccc(O)cc1 | 0.135 |
| CCOC(=O)C[C@H]1[C@H](OC(=O)c2ccc(-c3ccccc3)cc2)[C@@H](NC(=O)c2ccc(-c3ccccc3)cc2)c2cc(OCCCO)ccc2N1C(=O)Cc1ccc(OC)cc1 | 0.575 |
| COC(=O)[C@@]1(Cc2ccccc2)[C@H]2c3cc(C(=O)N4CCCC4)n(C)c3C[C@H]2CN1C(=O)c1ccccc1 | 1.28 |
| COC(=O)[C@@]1(Cc2ccccc2N=[N+]=[N-])COC(c2ccc(OCCCO)cc2)=N1 | 0.852 |
| CC(C)C(=C=CC[C@@H](O)c1ccccc1OCCO)C[C@@H](O)c1ccccn1 | -0.221 |
| O=C(O)[C@H]1C[C@H]2C(=O)NCC(=O)N2[C@H]1c1ccc(O)cc1 | 0.519 |
| C=CC[C@]1(C(=O)N2CCOCC2)N=C(c2ccc(OCCCO)cc2)O[C@H]1c1ccccc1 | 2.09 |
| COc1cc(C(O)C2C=CC3C(=O)N(c4ccccc4)C(=O)C3N2Nc2ccc(C#N)cc2)cc(OC)c1OC (stereo not given) | 1.52 |
| O=C1O[C@H](c2ccccc2)[C@H](c2ccccc2)N2[C@H]1[C@@H](C(=O)Nc1nc3ccccc3s1)[C@]1(C(=O)Nc3ccccc31)[C@H]2c1ccc(O)cc1 | 0.536 |
| O=C1O[C@@H](c2ccccc2)[C@@H](c2ccccc2)N2[C@@H](c3ccc(O)cc3)[C@]3(C(=O)Nc4ccc(C#CC5(O)CCCCCC5)cc43)[C@@H](C(=O)N3CCCCCCC3)[C@H]12 | 4.7 |
| O=C1C=CC(=O)[C@@H]2CC(COc3ccccc3)=C3[C@@H](CCc4ccccc4)OB(O)C[C@@H]3[C@H]12 | 0.0342 |

| Structure (SMILES) | composite z-score |
| --- | --- |
| CCOC(=O)C1=CCC(C(C)(C)C)N(S(=O)(=O)c2ccc(C)cc2)C1 (stereo not given) | 0.944 |
| CCOC(=O)C1=CCC(c2ccc([N+](=O)[O-])cc2)N(S(=O)(=O)c2ccc(C)cc2)C1 (stereo not given) | 0.304 |
| NCCCCCCNC(=O)[C@H]1C[C@H]2C(=O)NCC(=O)N2[C@H]1c1cccc(OCCO)c1 | 0.963 |
| NC(=O)NCC#Cc1ccc2c(c1)[C@]1(C(=O)N2)[C@H](C(=O)NC[C@H](O)c2ccccc2)[C@H]2C(=O)O[C@H](c3ccccc3)[C@H](c3ccccc3)N2[C@@H]1c1ccc(O)cc1 | 1.45 |
| O=C1N(CCS(=O)(=O)c2ccccc2)Cc2ccccc2[C@H]2OC(c3ccc(OCCCO)cc3)=N[C@@]12CCS(=O)(=O)c1ccccc1 | 1.41 |
| O=C1C2C=CC(C(O)c3ccc(F)cc3)N(Nc3ccccc3)C2C(=O)N1c1ccccc1 (stereo not given) | 0.691 |
| CCOC(=O)C1=C[C@@H](CC)N(S(=O)(=O)c2ccc(C)cc2)[C@H]1c1ccccc1 | 0.905 |
| COc1ccc(CCNC(=O)[C@@]2(c3ccc([N+](=O)[O-])cc3)CC(=O)N(CC34CC5CC(CC(C5)C3)C4)[C@@H]2c2ccc(CO)cc2)cc1 | 0.299 |
| CCC[C@@H]1C=C(C(=O)O)[C@H](c2ccc(C)cc2)N1S(=O)(=O)c1ccc(C)cc1 | 0.959 |
| [N-]=[N+]=NCc1ccccc1[C@H]1OC(c2ccc(OCCCO)cc2)=N[C@@]1(CCS(=O)(=O)c1ccccc1)C(=O)N1CCOCC1 | 3.34 |
| O=C/C=C/c1ccc2c(c1)OCO2 | 0.122 |
| COc1ccc(C(O)C2C=CC3C(=O)N(C)C(=O)C3N2Nc2ccccc2)cc1OCc1ccccc1 (stereo not given) | 1.25 |
| C=C(CCCC)/C(=C/C[C@H](OC(C)=O)c1ccc(CO)o1)c1cnc2ccccc2c1 | -0.092 |
| COCCOC(=O)N1C(=O)[C@@]2(c3cc(C#CCCO)ccc31)[C@H](c1ccccc1OCCO)N1[C@H](c3ccccc3)[C@H](c3ccccc3)OC(=O)[C@H]1[C@@H]2C(=O)N1CCN(c2ncccn2)CC1 | 1.16 |
| CCCCC(O)C1C=CC2C(=O)N(C3CCCCC3)C(=O)C2N1Nc1ccc(OC)cc1 (stereo not given) | 0.624 |
| COCCOC(=O)N1C(=O)[C@@]2(c3cc(C#CCNC(N)=O)ccc31)[C@H](c1ccc(OCCO)cc1)N1[C@H](c3ccccc3)[C@H](c3ccccc3)OC(=O)[C@H]1[C@@H]2C(=O)N1CCc2cc(OC)c(OC)cc2C1 | 0.743 |
| COc1ccc([Si](C)(C)[C@H]2[C@H](CC(=O)N(CCO)Cc3ccccc3)O[C@@]3(C(=O)N(Cc4cccc(N5CCC5=O)c4)c4ccccc43)[C@@H]2C)cc1 | 0.059 |
